The text below walks through data of PubChem BioAssay AID538 (PCMD, 2006).

The structures appear in SMILES notation. Out of some 62,000 compounds screened, about 100 (0.16%) were called active.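 How the source made its calls: active means inhibition above 20% in each of the two 10-compound mixture wells holding the compound; inactive means the rest.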 Only a selection was taken, and actives are over-represented in it overall.

The target in this experiment is Complement C1s subcomponent (Homo sapiens) (UniProt P09871). As to the kind of experiment: human C1s inhibition by compound pools – biochemical, 10-compound mixtures, primary screen (AID 538).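 Further: 0% = enzyme wells lacking compound mixture and 100% = no-enzyme blank wells.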 The following applies: purified C1s, fluorogenic AMC substrate, pooled mixtures; screened at 5 µM (by protocol).
Sequence of Complement C1s subcomponent (Homo sapiens) (P09871 16-437 limits assumed): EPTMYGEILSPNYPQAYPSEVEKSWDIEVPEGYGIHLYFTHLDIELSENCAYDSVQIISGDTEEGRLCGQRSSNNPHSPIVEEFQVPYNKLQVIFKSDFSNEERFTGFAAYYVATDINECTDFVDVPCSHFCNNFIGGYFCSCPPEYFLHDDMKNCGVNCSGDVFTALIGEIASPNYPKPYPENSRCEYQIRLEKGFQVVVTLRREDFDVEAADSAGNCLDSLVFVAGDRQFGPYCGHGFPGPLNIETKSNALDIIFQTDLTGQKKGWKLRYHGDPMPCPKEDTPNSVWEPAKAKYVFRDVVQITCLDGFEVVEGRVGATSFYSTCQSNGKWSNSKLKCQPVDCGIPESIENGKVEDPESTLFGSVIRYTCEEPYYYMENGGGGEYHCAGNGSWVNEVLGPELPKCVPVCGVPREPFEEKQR
Sequence of Complement C1s subcomponent (Homo sapiens) (P09871 438-688 limits assumed): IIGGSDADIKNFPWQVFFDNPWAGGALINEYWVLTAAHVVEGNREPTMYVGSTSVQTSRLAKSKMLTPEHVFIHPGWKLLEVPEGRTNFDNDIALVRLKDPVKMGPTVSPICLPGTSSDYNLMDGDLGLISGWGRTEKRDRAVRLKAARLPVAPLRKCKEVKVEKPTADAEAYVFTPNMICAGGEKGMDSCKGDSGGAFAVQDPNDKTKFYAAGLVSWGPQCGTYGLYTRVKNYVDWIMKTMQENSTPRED
Turning to `COC(=O)C(C)n1cnc2c(nnn2-c2cccc(Cl)c2)c1=O` (centres undefined), the mean inhibition % of two 10-compound mixtures (active compounds read high) is -40.6% (inactive).
For `Cc1ccc(OCC(=O)Nc2ccc(-c3nc4ncccc4o3)cc2)cc1` the value was -66.2% (inactive); for `CCOc1ccccc1C1CC(c2ccccc2)Nc2nc(N)nn21` (centres undefined), -0.62% (inactive); for `Cc1ccc(C(=O)N(CN2CCCC2=O)c2ccc(F)cc2)cc1`, 5.52% (inactive).
For `CCC(C)(C)NC(=O)C(c1cccn1C)N(Cc1ccc(C)cc1)C(=O)Cn1nnc2ccccc21` (centres undefined) the value was -0.485% (inactive).
With `COC(=O)COc1ccc2oc(=O)cc(C)c2c1` the figure was 10.3% (inactive); with `CC1(C)CC(=O)C(C=NCCC2=CCCCC2)=C(O)C1`, -0.72% (inactive).
With `Cc1nc(C)c(C(=O)Nc2cccc(C)c2C)o1`, the mean inhibition % of two 10-compound mixtures (active compounds read high) is 22% (active).
For `CCCCCC(=O)Nc1ccc2oc(-c3ccncc3)nc2c1` the value was -5.25% (inactive); for `CCOC(=O)CN(C(=O)CN1CCOCC1)c1ccc(Br)cc1`, 1.94% (inactive).
With `CCOC(=O)c1[nH]c2ccc(C)cc2c1N=C(C)N(C)C` the figure was -3.15% (inactive); with `COC(=O)c1nc(NC(=O)c2ccc(Cl)cc2)n[nH]1`, 12.2% (inactive).
With `Cc1nc2ccccc2c2oc(C(=O)NCC3CCCO3)cc12` (centres undefined), the mean inhibition % of two 10-compound mixtures (active compounds read high) is -97.9% (inactive).
With `COc1ccc(S(=O)(=O)Nc2ccc(S(=O)(=O)N3CCCCC3)cc2)cc1OC` the figure was -2.79% (inactive); with `COC(=O)c1ccccc1NC(=O)CSc1ccccn1`, -21.1% (inactive).
With `C=CCn1c(SCn2nnc3ccccc3c2=O)nnc1-c1ccc(Cl)cc1` the figure was 9.21% (inactive); with `CCCCN(C)C(=O)c1ccc2c(c1)N(CC)C(=O)c1ccccc1S2(=O)=O`, 5.62% (inactive).
For `COc1ccc(C(=O)Nc2c(N)nc(SCC(=O)N3CCC(C)CC3)[nH]c2=O)cc1OC` the value was -31.6% (inactive); for `CC1CCc2c(sc(NC(=O)c3ccc(Cn4cc(Br)cn4)o3)c2C(N)=O)C1` (centres undefined), -5.95% (inactive).
Turning to `O=S(=O)(/C=C/c1ccccc1)NCCc1ccccn1`, the mean inhibition % of two 10-compound mixtures (active compounds read high) is -2.77% (inactive).
With `Cn1c(/C(C#N)=C2/CCCCCN2)nc2ccccc21` the figure was -6.22% (inactive); with `CCCC1C(c2ccccc2)C(C#N)(C#N)C2(C#N)CC1(N)NC2=O` (centres undefined), 13.4% (inactive); with `O=S(=O)(CCc1nc2ccccc2o1)c1ccc(Cl)cc1`, 1.62% (inactive).
For `CC(NC(=O)c1cc(-c2ccccc2)on1)c1ccccc1` (centres undefined) the value was -25.3% (inactive); for `CCOc1ccc2nc(SC(CC)C(=O)Nc3cc(C)on3)sc2c1` (centres undefined), 2.46% (inactive).
With `Cc1nnc(NC(=O)CCC(=O)N2CCC(C)CC2)s1` the figure was 4.7% (inactive); with `CCNC(=O)N1CCNC(=O)C1CC(=O)Nc1ccc(C(=O)OCC)cc1` (centres undefined), -35.7% (inactive).
As to `COc1ccc(S(=O)(=O)Nc2c(C)n(C)n(-c3ccccc3)c2=O)cc1`, the mean inhibition % of two 10-compound mixtures (active compounds read high) is -40.7% (inactive).
For `Cc1cc(NC(=O)COn2nnc3ccccc32)no1` the value was 0.88% (inactive); for `CCCS(=O)(=O)N1CCC(C(=O)NCCCN(C)Cc2ccccc2)CC1`, 2.46% (inactive); for `CCOC(=O)c1nnn(-c2nc(OC)nc(N(C)C)n2)c1-c1ccccc1`, -30.1% (inactive).
For `O=C(OC1CCOC1=O)c1ccc(-c2nc3ccccc3s2)s1` (centres undefined) the value was 3.37% (inactive); for `Cc1ccnc(N2C(=O)c3ccccc3C2Nc2ccc3c(c2)OCCO3)c1` (centres undefined), -33.6% (inactive).
For `CC1OC2C(OC1C)N(S(C)(=O)=O)CCN2S(C)(=O)=O` (centres undefined) the value was 6.29% (inactive).
For `CC(=O)N1CCN(c2cccc(C)c2C)CC1`, the mean inhibition % of two 10-compound mixtures (active compounds read high) was 6.81% (inactive).
Regarding `O=S1(=O)CCN2C(=N1)SC1=C2CCN(Cc2ccccc2)C1`, the mean inhibition % of two 10-compound mixtures (active compounds read high) is 15.2% (inactive).
With `Nc1nc(SCCOc2ccccc2)n[nH]1` the figure was 2.17% (inactive).
Regarding `Cc1ncc(CC(=O)n2cc(C(=O)c3cc(Cl)ccc3O)cn2)s1`, the mean inhibition % of two 10-compound mixtures (active compounds read high) was 8.66% (inactive).
With `CCOC(=O)c1cccc(NC(=O)CCc2c(C)nc3ncnn3c2C)c1` the figure was 2.35% (inactive); with `CS(=O)(=O)N(C(=O)NC(=O)NC1CCS(=O)(=O)C1)C1CCCCC1` (centres undefined), -74.3% (inactive).
With `CC(=O)Nc1ccc(NC(=O)CN2CCCC(C)C2)c(Cl)c1` (centres undefined) the figure was 8.18% (inactive); with `Cc1ccc2c(c1)NCC(C(=O)NC1CCC(C)CC1)O2` (centres undefined), -7.38% (inactive); with `CC(C)n1c(NCc2c[nH]c3ccccc23)nc2ccccc21`, -7.58% (inactive).
For `Cn1c(=O)c2[nH]c(NCC3CCCO3)nc2n(-c2ccccc2)c1=O` (centres undefined) the value was 64.6% (active); for `COC(=O)Cn1c(=NC(=O)CSCC(=O)Nc2cc(C)on2)sc2ccccc21`, 5.49% (inactive).
Turning to `CC(C)Nc1nc(N(c2ccccc2)c2ccccc2)nc(-n2ccnc2)n1`, the mean inhibition % of two 10-compound mixtures (active compounds read high) was 9.18% (inactive).
For `Cc1ccccc1-c1ccc(Nc2ccc(C(=O)N3CCOCC3)cc2)nn1` the value was 16% (inactive); for `COc1cc2c(cc1OC)C(c1ccncc1)CC(=O)N2` (centres undefined), -11.7% (inactive).
For `CCCN(CCC)C(=O)C1c2ccccc2Oc2ccccc21` the value was -0.445% (inactive).
